# Test results: PubChem BioAssay AID2314 (National Center for Advancing Translational Sciences (NCATS), 2010)
# The whole screen tested about 300,000 compounds, of which about 37,000 (12%) were called active. The full list was thinned out, with actives kept by preference. A number with no mark means an inactive call. Cut-off read from the data, not from the text of the source: active = max response mostly above about 13% (no sharp cut-off); inactive = mostly below about 14%.
# Experiment: Cycloheximide Counterscreen for Small Molecule Inhibitors of Shiga Toxin; note: read at 38.3 µM for the half of the compounds with a filed dose; 0% is about no effect
# Settings: cell reporter, cycloheximide protein synthesis inhibition counterscreen; hits give high values
row,Structure (SMILES),max response
1,CC(C)CC(=O)N1CCN(Cc2ccccc2Br)CC1,-2%
2,NNC(=O)c1cccc(COCC(F)(F)C(F)F)c1,9.81%
3,CSCCNC(=O)c1ccc2nc(Cc3ccccc3F)oc2c1,54.4% (active)
4,C/C(=N/NC(=O)c1cc(Cl)ccc1O)C12CC3CC(CC(C3)C1)C2,18.4%
5,CC(CCc1ccccc1)NC(=O)COC(=O)c1ccc(F)cc1 (stereo not drawn),-6.34%
6,COc1ccc(CC(=O)NCC(=O)N/N=C/c2cc(Br)ccc2OC)cc1,-1.85%
7,Cc1cc2[nH]ncc2cc1NC(=S)NC(=O)c1ccccc1,16.5% (active)
8,Cc1ccc(NC(=O)CSc2cccc3cccnc23)c(C)c1,21%
9,NC(=O)c1oc2ccccc2c1NC(=O)Cc1ccccc1,-2.17%
10,O=C(CN1CCCC1)Nc1sc2c(c1C(=O)Nc1ccccc1)CCCC2,0.772%
11,COc1ccccc1NC(=O)CCC(=O)N1CC(C)Oc2ccc(C)cc21 (stereo not drawn),-2.59%
12,Cc1cnc(C(=O)N2CCCC(C(=O)c3ccc(C(F)(F)F)cc3)C2)cn1 (stereo not drawn),-6.02%
13,Cc1cc(-c2ccc(S(=O)(=O)N3CCc4ccccc4C3)s2)on1,-3.48%
14,COc1cc(CN2CCC(C(N)=O)CC2)ccc1OCc1ccccc1,34.9% (active)
15,CC(C)(C)c1cc(C(=O)NN)n(Cc2ccc(Cl)cc2Cl)n1,-2.75%
16,O=C(NCc1cccnc1)C12CC3CC(CC(C3)C1)C2,-4.42%
17,O=C(Nc1ccc(S(=O)(=O)Nc2ccccn2)cc1)c1ccccc1,-3.7%
18,CC(=O)Nc1ccc(Nc2ncnc3c2nnn3Cc2ccccc2Cl)cc1,-1.15%
19,Cc1cc(S(=O)(=O)N2CCOCC2)ccc1OCC(=O)N1CCOCC1,0.946%
20,CSc1ncccc1C(=O)NC1CCCCCC1,19.5%
21,CCN(CC)C(=O)COc1coc(CN2CCN(Cc3ccccc3)CC2)cc1=O,-3.15%
22,CN(CC1CCCN(CCc2cccc(C(F)(F)F)c2)C1)C(=O)c1ccc2nc[nH]c2c1 (stereo not drawn),7.92%
23,NC(=O)C1CCN(Cc2nc3c(Br)cc(Br)cc3c(=O)[nH]2)CC1,4.18%
24,O=C(CCc1ccccc1)Nc1ccnn1C1CCN(Cc2ccc(OCCO)cc2)CC1,-1.22%

row,Structure (SMILES),max response
1,Cc1nc(N)sc1N=Nc1c(C)n(C)n(-c2ccccc2)c1=O,-1.65%
2,O=C(COC(=O)c1ccccc1C(=O)c1ccccc1)c1ccco1,8.15%
3,Cc1nc(-c2ccccc2)sc1-c1nc(-c2ccccc2)ncc1S(=O)(=O)c1ccccc1,1.01%
4,COc1ccc(OC)c(/C=C/C(=O)OCC(=O)Nc2ccc3c(c2)OCCO3)c1,4.24%
5,CC(=O)Nc1ccc(NC(=O)c2sc3nc4c(c(-c5ccc(C)cc5)c3c2N)CCC4)cc1,0.359%
6,O=C(CN(CC1CCCO1)C(=O)CNS(=O)(=O)c1ccc(Cl)cc1)NCc1ccccc1 (stereo not drawn),-3.57%
7,Cc1ccc(NS(=O)(=O)c2ccc(-c3coc(C)n3)cc2)c(C)c1,4.71%
8,CCc1ccc(OCC(=O)OC(C)C(=O)NC2CC2)cc1 (stereo not drawn),-3.17%
9,COCCNC(=O)CCCN1C(=O)c2ccccc2Sc2ncccc21,5.87%
10,Cc1ccc(Sc2cc(C(=O)c3ccccc3C(=O)O)ccc2[N+](=O)[O-])cc1,-4.78%
11,COCCn1c(-c2ccc(OC)c(OC)c2)nc2ccccc21,18.4% (active)
12,Cc1ccc(S(=O)(=O)NNC(=O)/C=C/c2cccc(F)c2)cc1,-1.72%
13,Cc1c(-c2nn(C)c(=O)c3ccccc23)oc2ccc(F)cc2c1=O,-8.42%
14,COc1cc(CNCc2ccc3c(c2)OCO3)c([N+](=O)[O-])cc1OC,13.8% (active)
15,Cc1cccc(OCc2ccc(C(=O)Nc3ccc(F)cc3)cc2)c1,-3.2%
16,O=C(c1cccc(-n2cccc2)c1)N1CCN(S(=O)(=O)c2ccc(F)cc2)CC1,5.03%
17,O=S(=O)(NC1CCCCC1N1CCCCC1)c1ccc(Cl)cc1 (stereo not drawn),-6.15%
18,O=C1/C(=C/c2ccc3c(c2)OCO3)CCC/C1=C\c1ccc2c(c1)OCO2,0.534%
19,CC(Sc1nc2cc(Cl)ccc2s1)C(=O)Nc1ccc2c(c1)OCO2 (stereo not drawn),29% (active)
20,Cc1nc(N2CCN(c3ccccn3)CC2)c2c(C)c(C(=O)Nc3ccc(F)c(Cl)c3)sc2n1,-3.16%
21,CCN(CC)CCN1C(=O)C(=O)/C(=C(/O)c2ccc(OC)c(OC)c2)C1c1ccccn1 (stereo not drawn),17.9% (active)
22,O=C(CN(c1ccc2c(c1)OCCO2)S(=O)(=O)c1ccccc1)Nc1ccc2c(c1)OCO2,11.4%
23,COc1ccc(NC(=O)NNC(=O)COc2cc(C)c(Cl)c(C)c2)c(OC)c1,0.264%
24,O=C(NCc1ccc2c(c1)OCO2)c1sccc1Br,16.3% (active)
